Source: PubChem BioAssay (National Center for Advancing Translational Sciences (NCATS))
D2 PAM-1: positively modulates the human D2 dopamine receptor allosterically. HEK293 T-REx D2, calcium flux, EC20 dopamine potentiation. AID 485347. 0.34% of 340,000 active. P14416. potentiation, % at 10 µM;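 active = potentiation over 3 SD above the plate norm, cut at about 30% in these data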; note: 0% is about no effect
Target sequence (P14416 whole entry, looked up): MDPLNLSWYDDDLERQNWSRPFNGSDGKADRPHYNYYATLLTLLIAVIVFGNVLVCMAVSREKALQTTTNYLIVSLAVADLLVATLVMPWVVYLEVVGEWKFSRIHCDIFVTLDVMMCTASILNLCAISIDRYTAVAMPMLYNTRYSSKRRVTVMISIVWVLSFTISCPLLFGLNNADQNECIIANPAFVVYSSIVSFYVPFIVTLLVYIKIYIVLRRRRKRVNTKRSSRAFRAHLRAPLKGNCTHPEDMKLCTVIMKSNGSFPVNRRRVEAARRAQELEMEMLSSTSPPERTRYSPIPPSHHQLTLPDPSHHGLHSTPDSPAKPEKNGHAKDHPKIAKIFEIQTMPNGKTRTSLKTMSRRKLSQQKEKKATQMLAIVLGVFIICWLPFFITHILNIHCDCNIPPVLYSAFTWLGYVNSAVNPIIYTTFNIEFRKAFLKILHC
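Tetracycline-induced HEK293 T-REx cells force-coupled to calcium signalling expressed D2; compounds were pin-added after a 10 s baseline, read kinetically 180 s, then an EC20 dopamine challenge followed with a further 180 s calcium read.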
D2 ag-1: D2 dopamine receptor (human) agonism | P14416 | HEK293 T-REx D2 cells, calcium flux agonist mode | activation, % at 2 µM | 0.53% of 340,000 active;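 active = activation over 3 SD above normal in the single-dose calcium agonist read, cut at about 30% in these data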; note: 0% is about no effect
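Agonism is scored from calcium flux in a force-coupled, inducible HEK293 cell line expressing D2, read kinetically for 180 s after compound addition against dopamine controls.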
D2 PAM-2: potentiates the human D2 dopamine receptor allosterically | 0.23% of 360,000 active | AID 624464 | DiscoveRx D2 beta-arrestin cells, luminescence, 90 min; 100% = 57 uM dopamine signal | potentiation, % (test concentration not listed) | P14416; in the data active = potentiation above about 50%; inconclusive = mostly about 30% to 49%
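PathHunter beta-arrestin assay in DiscoveRx D2 cells. Compounds were added with an EC20 of dopamine (50 nM final) for 90 min at 37 deg C. Luminescence was read 1 h after detection reagent, with 57 uM dopamine as the EC100 control.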
D2 ag-2: activates the human D2 dopamine receptor; activation, % (no concentration beside the values); 0.084% of 360,000 active; DiscoveRx PathHunter D2 beta-arrestin, luminescence, 90 min; 100% = 57 uM dopamine signal; P14416; in the data active = activation above about 40%; inconclusive = between about 15% and that limit
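Agonist mode: compounds alone added to overnight-plated D2 PathHunter cells for 90 min at 37 C, with 57 uM final dopamine (EC100) defining full response. Beta-arrestin recruitment detected by chemiluminescent reagent, read after 1 h at ambient temperature.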
D2 antag: antagonists of human D2 dopamine receptor; P14416; HEK293 TREx D2 cells, calcium flux, dopamine EC80; inhibition, % at 10 µM; 2% of 340,000 active; AID 485344; in the data active = inhibition above about 30%; inactive = below that, where a call was filed; note: 0% is about no effect
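Antagonism is scored as inhibition of an EC80 dopamine-evoked calcium signal in a force-coupled, tetracycline-inducible HEK293 T-REx D2 line, with compound present 180 s before agonist.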
Active calls of the source: *; ? = inconclusive; / = not tested or not shown; ! = a repeat was not active. Sampled rows, rich in hits. Any-hit rate of the full collection: about 2.4%.

SMILES	D2 PAM-1	D2 ag-1	D2 PAM-2	D2 ag-2	D2 antag
CCCCNC(=O)c1[nH]c(C)c(C(C)=O)c1C	13	0	-5	0	2
CCc1nc2c(OCCOc3ccccc3)cccn2c1N(C)C(=O)c1ccc(C)cc1	/	/	-15	-3	/
Cc1ccc(-c2nc(S(=O)(=O)c3ccc(F)cc3)c(SCC(=O)NCC3CCCO3)o2)cc1 (configuration not stated)	36*	1	-3	0	-7
CCCOc1ccc(C(=O)NNC(=S)NC(=O)CC)cc1	-11	0	-18	-6	72*
O=C(c1cccs1)N(CCN1CCCCC1)CC1CCCN(C2CCCC2)C1 (configuration not stated)	-3	2	-20	-2	-8
O=C(N1CCOCC1)N1CCN(Cc2ccccc2)CC1	-6	1	15	-1	9
CCOc1ccc(Cc2onc3c2C(=O)CC(C)(C)C3)cc1OCC	38*	-1	3	1	1
Cc1cccc(CNc2ccc(C(CC(N)=O)NC(=O)Cc3cccc4ccccc34)cc2[N+](=O)[O-])c1 (configuration not stated)	2	-1	-4	-4	34*
CNC[C@H](O)c1ccc(O)c(O)c1	-18	5	79*	63*	25
CCOc1ncccc1C(=O)Nc1nnc(C2CC2)s1	37*	2	-23	0	-27
Cc1ccccc1OCC(=O)Nc1ccc(-c2nc3cc(Cl)cc(Cl)c3o2)cc1	/	1	/	/	/
O=C(NCCCNC(=O)c1c(F)cccc1F)c1c(F)cccc1F	4	0	-8	-1	-3
Cn1cccc1CNCc1ccccc1Cl	-18	50*	-10	-4	2
CCN(CC)S(=O)(=O)c1cc(NC(=O)c2cc([N+](=O)[O-])ccc2N2CCOCC2)ccc1C	-4	0	-36	-4	37*
CCCCCCc1cc2cc(-c3nnc(-c4cc(OC)c(OC)c(OC)c4)o3)c(=O)oc2cc1O	7	0	-10	0	0
CCc1ccc(OCC(O)Cn2c(N3CCCCC3)nc3c2c(=O)[nH]c(=O)n3C)cc1 (configuration not stated)	-8	1	4	3	-3
Cc1nn(C)c(C)c1/C=N/NC(=O)CCn1cc([N+](=O)[O-])cn1	6	0	-8	-2	32*
COc1ccc(C(=O)COc2nc(C)cc(C)c2C#N)cc1	0	0	-4	-4	35*
CC(=O)Nc1ccc(C2=NNC(=Nc3cccc(S(=O)(=O)N(C)C)c3)SC2)cc1	6	-1	0	7	6
Cc1coc2c(C)c3oc(=O)c(CC(=O)N4CCCCC4)c(C)c3cc12	-1	0	/	/	/
Cc1cc(Nc2ccccc2)nn1C(=O)c1ccc([N+](=O)[O-])cc1	-5	0	56*	4	1
Cc1ccc2[nH]c3c(c2c1)CN(C(=O)CN1CC(C)OC(C)C1)CC3 (configuration not stated)	-4	2	15	0	5
COc1ccc(/C=C(\C#N)C(=O)OC2CCOC2=O)cc1 (configuration not stated)	7	0	-15	-1	33*
Cc1ccccc1-c1nc(C#N)c(N2CCC(C)CC2)o1	1	0	-1	-2	31*
Cc1ccc(S(=O)(=O)N(C)C)cc1NC(=S)N1CCCCC1CO (configuration not stated)	-18	0	-9	-3	39*
SMILES	D2 PAM-1	D2 ag-1	D2 PAM-2	D2 ag-2	D2 antag
CCCCCCc1cc2cc(S(=O)(=O)c3ccc(F)cc3)c(=O)oc2cc1O	11	23	11	3	16
O=C(Nc1cccc(S(=O)(=O)N2CCCC2)c1)c1cccc(OC(F)F)c1	-9	0	11	0	12
CCCCNc1ccc(C(CC(N)=O)NC(=O)Cc2cccc3ccccc23)cc1[N+](=O)[O-] (configuration not stated)	-5	1	-1	-1	-1
CCOC(=O)N1CCN(C(=O)CSc2nnc(COc3ccccc3)o2)CC1	-8	-2	0	1	2
Cc1ccc(S(=O)(=O)Cc2ccc(C(=O)N3CCc4ccccc4C3)o2)cc1	58*	0	-10	1	-16
O=S(=O)(c1ccccc1)N1CCN(CCOc2ccc(F)cc2)CC1	/	/	-14	-1	/
CN1Cc2ccccc2N(CC(=O)NCc2ccccc2)C1=O	-2	/	-8	-3	/
O=C(Nc1ccc(-n2cnnn2)cc1)C1CCCN1C(=O)Nc1ccc(Br)cc1 (configuration not stated)	0	-3	-9	5	11
CC(=O)N1CCN(Cc2nc3scc(-c4ccccc4)c3c(=O)[nH]2)CC1	0	/	-4	-4	/
CCn1c(=O)cc(SCC(=O)NCCCN2CCN(c3ccc(F)cc3)CC2)c2ccccc21	-26	27	-15	5	66*
O=C(CN1CCN(c2ccccc2F)CC1)Nc1ccc2c(c1)CCC2	-22	-1	-1	4	69*
COc1ccc(Cl)cc1NC(=O)Nc1cccc([N+](=O)[O-])c1C	-26	1	-57	-5	66*
O=C(Nc1cccc(-c2ccc(N3CCOCC3)nn2)c1)c1ccc(Cl)cc1	-15	0	20	1	31*
CC(=O)Nc1ccc(C2=NNC(=Nc3ccc(S(=O)(=O)N4CCOCC4)cc3)SC2)cc1	-6	-1	-6	7	43*
O=C(CSc1nc2ccccc2s1)NC1CCCc2ccccc21 (configuration not stated)	/	/	-3	-1	/
CCC(Cc1ccccc1)NC(=O)CN(C)S(=O)(=O)c1ccc2c(c1)c(=O)n(C)c(=O)n2C (configuration not stated)	52*	0	-7	-1	23
CC(=O)NCCNC(=O)CCCc1nnc2n(CCC(C)C)c(=O)c3sccc3n12	2	1	/	/	/
CCCCc1nc(N2CCN(C(=O)c3ccco3)CC2)c(C#N)c2c1CCCC2	2	1	-2	0	31*
NC(=O)c1cccc([N+](=O)[O-])c1	10	0	-6	4	-11
COc1ccc(C2(CNC(=O)c3cc([N+](=O)[O-])cc([N+](=O)[O-])c3)CCCC2)cc1OC	3	1	25	?	8
CCCc1cc(=O)[nH]c(SCC(=O)NC2CCCCCCC2)n1	/	/	-5	-1	/
O=C(Cc1nc2ccccc2[nH]1)c1ccc(Cl)cc1	44*	1	-3	-2	-19
COc1ccc(C(CNC(=O)c2cc3c(s2)CCC(C)C3)N2CCCC2)cc1 (configuration not stated)	-25	0	-8	-1	72*
Nc1nc(N)nc(-c2cccc(Cl)c2)n1	-3	0	-9	-2	32*
Cc1cccc(C(=O)OC(C)C(=O)N2CCN(Cc3ccccc3)CC2)c1 (configuration not stated)	4	-1	0	0	-8
CON(C)S(=O)(=O)c1cccc(C(=O)Nc2ccc(S(=O)(=O)NC3=NCCCCC3)cc2)c1	-4	-1	-18	0	33*
